Test results reported in PubChem BioAssay AID1159580 (chemical genetic matrix, 2015).
“And” between values parts separate entries of the source, which are not always exact repeats. Equal entries are not always repeated. Hit rate of the full screen: of about 5,500 compounds, about 2,000 (36%) were called active. Inconclusive results (about 18%) are left out. No stated cut-off is given here; in the data, active means normalized growth mostly below about 0.91 (no sharp cut-off); inconclusive means no clear call, values can overlap the other calls; inactive means mostly above about 0.92. Some of the results follow.

Test: chemical genetic growth profiling, strain panel (AID 1159580);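 further: tested at 20 µM; growth read once vehicle control cultures reached saturation at 30 °C; 1 = growth at the plate median or of vehicle wells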
Settings: S. cerevisiae deletion strains, growth OD

Measured: normalized growth

O=C1NCC2(CCN(CCc3ccccc3)CC2)O1
inactive: locus YAL013W, strain DEP1, stronger effect = lower value 1.02 | locus YAL021C, strain ccr4, stronger effect = lower value 0.973 | locus YAL026C, strain drs2, stronger effect = lower value 0.99 | locus YAL030W, strain snc1, stronger effect = lower value 1 | locus YAL040C, strain CLN3, stronger effect = lower value 1 | locus YBL061C, strain skt5, stronger effect = lower value 0.983 | locus YBR009C, strain hhf1, stronger effect = lower value 0.992 | locus YBR021W, strain FUR4, stronger effect = lower value 1.01 | locus YBR023C, strain chs3, stronger effect = lower value 0.993 | locus YBR171W, strain sec66, stronger effect = lower value 0.99 | locus YBR229C, strain ROT2, stronger effect = lower value 1.01 | locus YBR231C, strain swc5, stronger effect = lower value 0.985 | locus YBR279W, strain paf1, stronger effect = lower value 1.01 | locus YCL011C, strain gbp2, stronger effect = lower value 1.01 | locus YCL016C, strain dcc1, stronger effect = lower value 1.02 | locus YCL029C, strain bik1, stronger effect = lower value 1 | locus YCL061C, strain MRC1 (second series), stronger effect = lower value 1.01 | locus YCL069W, strain vba3, stronger effect = lower value 0.982 | locus YCR088W, strain abp1, stronger effect = lower value 1.01 | locus YDL005C, strain med2, stronger effect = lower value 0.987 | locus YDL035C, strain GPR1, stronger effect = lower value 1.01 | locus YDL040C, strain nat1, stronger effect = lower value 0.996 | locus YDL074C, strain BRE1, stronger effect = lower value 1.02 | locus YDL101C, strain DUN1, stronger effect = lower value 1.02 | locus YDL134C, strain PPH21, stronger effect = lower value 1 | locus YDL185W, strain tfp1, stronger effect = lower value 1.01 | locus YDL192W, strain arf1, stronger effect = lower value 1.01 | locus YDR001C, strain nth1, stronger effect = lower value 0.99 | locus YDR069C, strain doa4, stronger effect = lower value 0.983 | locus YDR101C, strain arx1, stronger effect = lower value 0.994 | locus YDR137W, strain rgp1, stronger effect = lower value 0.989 | locus YDR150W, strain NUM1, stronger effect = lower value 1 | locus YDR159W, strain sac3, stronger effect = lower value 0.989 | locus YDR162C, strain NBP2, stronger effect = lower value 1.01 | locus YDR195W, strain ref2 0.973 | locus YDR297W, strain sur2, stronger effect = lower value 1 | locus YDR318W, strain mcm21, stronger effect = lower value 1.01 | locus YDR334W, strain swr1, stronger effect = lower value 0.983 | locus YDR335W, strain msn5, stronger effect = lower value 0.971 | locus YDR363W, strain ESC2, stronger effect = lower value 1 | locus YDR388W, stronger effect = lower value 1 | locus YDR392W, strain spt3, stronger effect = lower value 1.02 | locus YDR502C, strain sam2, stronger effect = lower value 0.995 | locus YEL003W, strain gim4, stronger effect = lower value 0.99 | locus YEL037C, strain rad23, stronger effect = lower value 0.982 | locus YEL061C, strain CIN8 (second series), stronger effect = lower value 0.978 | locus YEL061C, strain CIN8, stronger effect = lower value 1 | locus YER002W, strain NOP16, stronger effect = lower value 1.01 | locus YER015W, strain faa2, stronger effect = lower value 1 | locus YER016W, strain bim1, stronger effect = lower value 1.01 | locus YER110C, stronger effect = lower value 1 | locus YER111C, strain swi4, stronger effect = lower value 0.992 | locus YER155C, strain BEM2 (second series), stronger effect = lower value 0.996 | locus YER155C, strain BEM2, stronger effect = lower value 1 | locus YER167W, strain BCK2, stronger effect = lower value 1 | locus YFR010W, strain ubp6, stronger effect = lower value 0.965 | locus YGL078C, strain dbp3, stronger effect = lower value 0.994 | locus YGL086W, strain mad1, stronger effect = lower value 0.993 | locus YGL167C, strain pmr1, stronger effect = lower value 0.982 | locus YGL173C, strain kem1, stronger effect = lower value 0.979 | locus YGL227W, strain vid30, stronger effect = lower value 1 | locus YGL240W, strain doc1, stronger effect = lower value 0.969 | locus YGL248W, strain PDE1, stronger effect = lower value 1.01 | locus YGL253W, strain hxk2, stronger effect = lower value 0.982 | locus YGR078C, strain PAC10, stronger effect = lower value 1.01 and 1.02 | locus YGR135W, strain pre9, stronger effect = lower value 0.999 | locus YGR229C, strain SMI1, stronger effect = lower value 1 | locus YGR252W, strain gcn5, stronger effect = lower value 0.944 | locus YHR013C, strain ard1, stronger effect = lower value 0.974 | locus YHR027C, strain rpn1, stronger effect = lower value 1 | locus YHR030C, strain SLT2, stronger effect = lower value 1.01 and 0.988 | locus YHR079C, strain IRE1 (second series), stronger effect = lower value 1.01 | locus YHR079C, strain IRE1, stronger effect = lower value 0.979 | locus YHR094C, strain hxt1, stronger effect = lower value 1 | locus YHR129C, strain ARP1, stronger effect = lower value 1.02 | locus YHR142W, strain chs7, stronger effect = lower value 0.966 | locus YHR200W, strain rpn10, stronger effect = lower value 0.994 | locus YIL066C, strain RNR3, stronger effect = lower value 1.01 | locus YIL073C, strain SPO22, stronger effect = lower value 1.01 | locus YIL125W, strain kgd1, stronger effect = lower value 0.998 | locus YIR030C, strain dcg1, stronger effect = lower value 0.994 | locus YJL092W, strain hpr5, stronger effect = lower value 0.997 | locus YJL095W, strain BCK1 (second series), stronger effect = lower value 0.993 | locus YJL095W, strain BCK1, stronger effect = lower value 1.04 and 0.982 | locus YJL115W, strain asf1, stronger effect = lower value 0.976 | locus YJL129C, strain trk1, stronger effect = lower value 0.967 | locus YJL134W, strain LCB3, stronger effect = lower value 1.01 | locus YJL154C, strain vps35, stronger effect = lower value 1 | locus YJL164C, strain tpk1, stronger effect = lower value 1.01 | locus YJL166W, strain qcr8, stronger effect = lower value 0.997 | locus YJL168C, strain set2, stronger effect = lower value 1.01 | locus YJL187C, strain SWE1 (second series), stronger effect = lower value 1.02 | locus YJR043C, strain POL32, stronger effect = lower value 1.02 | locus YJR066W, strain TOR1, stronger effect = lower value 0.913 | locus YJR075W, strain HOC1, stronger effect = lower value 1 and 0.995
